This passage reports Potency results from PubChem BioAssay (Tox21).

Values joined by “and” are separate entries in the source; they are usually repeats but may differ in a detail not shown here. Equal values may be shown once. Inconclusive results are not listed. A call without a number means that no potency is given here. Where a structure was tested more than once in an assay, its records may differ in their call. Active and inactive are the calls of the source. The call rests on the fitted dose curve. Starred links: 1 amine or outer side, 2 acyl side, 3 side chain; linkers in the order of their positions; H or OH if unused. Positions of bridges follow the written chain, without caps; N, C: chain ends. Non-standard residues stand in square brackets, D forms with d. Residues, ends and D or L forms follow the SMILES beside them. Chains are numbered I, II in the order given. Actinocin(9to1) = Cc1c2oc3c(C)ccc(C(=O)[*:1])c3nc-2c(C(=O)[*:2])c(N)c1=O; NMeV = CN[C@H](C(=O)O)C(C)C; Sar = CNCC(=O)O
Potency means the concentration at half of the fitted maximal effect.

The experiment in a line: qHTS assay to identify small molecule agonists of the NFkB signaling pathway - cell viability counter screen (AID 1159515). Further: nearly all actives have a fitted effect of over 55% in size. As to conditions: NFkB-bla ME-180 viability, CellTiter-Glo luminescence, 5 h; series mostly up to 61 µM. From the text: National Center for Advancing Translational Sciences [NCATS]
NIH Chemical Genomics Center [NCGC]
U.S. Environmental Protection Agency [EPA]
National Institutes of Environmental Health Sciences [NIEHS]
National Toxicology Program [NTP]
U.S. Food and Drug Administration [FDA]
Transcription factors and their stimulated target gene expression play pivotal roles across many cellular processes including responses to environmental stimuli. Proper regulation of associated pathways is critical to maintain cell health and function. Constitutive activation of transcription factor pathways has been implicated in tumors as it may block cellular functions such as apoptosis and lead to invasion and metastasis. One important transcription factor that stimulates gene expression in response to cytokines, UV radiation, and other stimuli is nuclear factor-kappa B (NFkB). To measure activation of the NFkB pathway, the CellSensor NFkB-bla ME-180 cell line (Life Technologies, Carlsbad, CA) that stably expresses beta-lactamase reporter gene under the regulation of a NF-kB response element was used. This assay allows measurement of the NFkB pathway activity induced by compounds in a ME-180 cell line. This system quantitates NF-kB activity using a FRET-based assay system where beta-lactamase expression disrupts FRET, allowing for fluorescent measurement of activity. This cell line has been used to screen the Tox21 10K compound library and to identify compounds that induce the NFkB pathway activity. The cytotoxicity of the Tox21 compound library against the NFkB-bla ME-180 cell line was tested in parallel by measuring cell viability using the CellTiter-Glo assay in the same wells.
Tox21 Assay Protocol Summary:
NFkB-bla ME-180 cells were dispensed at 2,000 cells/6 uL of assay medium per well into black wall/clear-bottom 1536-well plates using a Multidrop Combi (ThermoFisher Scientific, Waltham, MA) dispenser. After the assay plates were incubated at 37 C and 5% CO2 for an overnight, 23 nL of compounds dissolved in DMSO, positive controls or DMSO only was transferred to the assay plate by a Pintool station (Kalypsys, San Diego, CA). The assay plates were incubated at 37 C and 5% CO2 for 5 hr. One uL of LiveBLAzer B/G FRET substrate (Life Technologies) was added using a Flying Reagent Dispenser (Aurora Discovery, San Diego, CA) and the plates were incubated at room temperature for 1.5 hr. Fluorescence intensity (405 nm excitation, 460 nm and 530 nm emissions) was measured using an Envision plate reader (PerkinElmer, Shelton, CT). For cytotoxicity, 3 ul/well of CellTiter-Glo reagent was added into the assay plates using an FRD. After 30 min incubation at room temperature, the luminescence intensity was measured using a ViewLux plate reader (PerkinElmer).
For `O=C1Nc2ccccc2C1(c1ccc(O)cc1)c1ccc(O)cc1`, the Potency was 174 nM (active).

Turning to `CCC(CO)(CO)COCC(CC)(CO)CO`, the Potency entry is “inactive”.

`O=C(Oc1ccccc1)c1ccccc1O`: the Potency result was “inactive”.

In the case of `CCCCCCC(O)CCCCCCCCCCC(=O)O` (stereo not given), the Potency result was “inactive”.

With `CCOC(=O)C(C)C(C)=O` (stereo not given), the Potency result was “inactive”.

On to `CC(C)(C)c1cc(C(C)(C)C)c(O)c(C(C)(C)C)c1`, for which the Potency entry is “inactive”.

In the case of `NC12CC3CC(CC(C3)C1)C2`, the Potency entry is “inactive”.

`CCCCC(CC)COC(=O)CC(C(=O)OCC(CC)CCCC)S(=O)(=O)O` (stereo not given): the Potency was 47.1 µM (active) and 49 µM (active).

On to `C=C(C)C1CC=C(C)C(OC(C)=O)C1` (stereo not given), for which the Potency entry was “inactive”.

For `COc1nc(C)nc(Cl)c1NC1=NCCN1`, the Potency entry is “inactive”.

Consider `O=S(=O)(O)c1ccc2nc(-c3ccccc3)[nH]c2c1`, for which the Potency was 13100 nM (active).

For the molecule `[Cl][In]([Cl])[Cl]`, the Potency entry was “inactive”.

On to `Nc1cc(Cl)c(-c2cc(Cl)c(N)cc2Cl)cc1Cl`, for which the Potency was 48.9 µM (active) and 54.9 µM (active).

`CCCCC/C=C/CC1CC(=O)OC1=O` (stereo not given): the Potency result was “inactive”.

Turning to `CCc1cc(C(C)(C)C)c(O)c(C(C)(C)C)c1`, the Potency entry was “inactive”.

Regarding `COc1ccc(COC(C)=O)cc1`, the Potency entry is “inactive”.

For `CC(COc1ccccc1)N(CCCl)Cc1ccccc1` (stereo not given), the Potency result is “inactive”.

Regarding `CCN(CC)c1ccc2c(C)cc(=O)oc2c1`, the Potency result is “inactive”.

Turning to `CN(C)c1ccc2nc3ccc(=[N+](C)C)cc-3sc2c1`, the Potency entry is “inactive”.

For the molecule `Oc1c(Cl)cc(Cl)c(Cl)c1Cc1c(O)c(Cl)cc(Cl)c1Cl`, the Potency is 34.6 µM (active) and 43.6 µM (active).

For the molecule `Cc1c(O)cccc1C(=O)N[C@@H](CSc1ccccc1)[C@H](O)CN1C[C@H]2CCCC[C@H]2C[C@H]1C(=O)NC(C)(C)C`, the Potency result was “inactive”.

Regarding `Cc1cc(C(C)(C)C)c(O)c(C(C)(C)C)c1`, the Potency result was “inactive”.

Take `CC(C)C(=O)c1c(C(C)C)nn2ccccc12`: the Potency entry was “inactive”.

For the molecule `Oc1c(Cl)cc(Cl)cc1Sc1cc(Cl)cc(Cl)c1O`, the Potency was 55.1 µM (active) and inactive.

For `O=C1NCC2(CCN(CCc3ccccc3)CC2)O1`, the Potency entry was “inactive”.

As for `C=CS(=O)(=O)O`, the Potency result is “inactive”.

Turning to `CC(=O)OCC1=C(C(=O)O)N2C(=O)[C@@H](NC(=O)Cc3cccs3)[C@H]2SC1`, the Potency result is “inactive”.

With `Cc1cc(OCCOCC[N+](C)(C)Cc2ccccc2)ccc1C(C)(C)CC(C)(C)C`, the Potency was 38.7 µM (active) and 26.8 µM (active).

Regarding `CC1COC(=O)O1` (stereo not given), the Potency result was “inactive”.

On to `CCC(=O)/C=C/C1C(C)=CCCC1(C)C` (stereo not given), for which the Potency entry is “inactive”.

For `Cc1c2oc3c(C)ccc(C(=O)N[C@@H]4C(=O)N[C@H](C(C)C)C(=O)N5CCC[C@H]5C(=O)N(C)CC(=O)N(C)[C@@H](C(C)C)C(=O)O[C@@H]4C)c3nc-2c(C(=O)N[C@@H]2C(=O)N[C@H](C(C)C)C(=O)N3CCC[C@H]3C(=O)N(C)CC(=O)N(C)[C@@H](C(C)C)C(=O)O[C@@H]2C)c(N)c1=O` (I: T[dV]P[Sar][NMeV] / II: T[dV]P[Sar][NMeV]; ester I:1-I:C, II:1-II:C; linker I:N-II:N via Actinocin(9to1)), the Potency result was “inactive”.

As for `O=c1n(CC2CO2)c(=O)n(CC2CO2)c(=O)n1CC1CO1` (stereo not given), the Potency entry is “inactive”.

As for `c1ccc2n[nH]nc2c1`, the Potency entry was “inactive”.

For `CCCCCCCCCCCCCCCCCl`, the Potency entry was “inactive”.

Turning to `CCc1ccc(C(c2ccc(CC)cc2)C(Cl)Cl)cc1`, the Potency entry is “inactive”.

As for `CCN1CCCC1CNC(=O)c1cc(S(=O)(=O)CC)c(N)cc1OC` (stereo not given), the Potency entry is “inactive”.

Turning to `CC(C)(C)c1ccc(O)c(C(C)(C)C)c1`, the Potency was 48.8 µM (active) and 49 µM (active).

In the case of `CC(=O)O[C@]1(C(C)=O)CC[C@H]2[C@@H]3C[C@H](C)C4=CC(=O)CC[C@]4(C)[C@H]3CC[C@@]21C`, the Potency entry was “inactive”.

Regarding `O=C(O[C@@H]1Cc2c(O)cc(O)cc2O[C@@H]1c1cc(O)c(O)c(O)c1)c1cc(O)c(O)c(O)c1`, the Potency entry was “inactive”.

With `CC(C)(C)NCC(O)COc1ccccc1OCC1CCCO1` (stereo not given), the Potency result is “inactive”.
